MIN6 prolif-1 – MIN6 beta-cell proliferation induction; proliferation, % at 10 µM; 330,000 compounds, 0.29% hits; MIN6 cells proliferation, ATPlite luminescence, 48 h; cells starved in 0.2% serum; 100% = growth in 10% serum;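 active = compounds whose signal lies at least 3.5 SD above the mean of all wells on their plate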;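 also: 0% = DMSO-treated cells in low-serum medium and 100% = 10% serum control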
TAG inh – reduces triacylglycerol accumulation in H9c2 cells. Nile Red lipid (TAG) fluorescence; cells loaded with 200 µM oleic acid. inhibition, % at 12.5 µM. 230,000 compounds, 0.66% hits;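 active = pattern-corrected inhibition of lipid staining of at least 50% with the nuclear-stain viability signal not falling by more than 50%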;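 also: 0% = DMSO wells and 100% = triacsin C control wells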
hiPSC survival – hiPSC single-cell survival enhancement | ATPlite luminescence; 100% = ROCK inhibitor wells, 0% = DMSO | 360,000 compounds, 0.044% hits | survival enhancement, % at 20 µM; in the data active = survival enhancement above about 18%;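 also: cells exposed to compounds for 16 hours before the ATP read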
MIN6 prolif-2 – confirmation of inducers of beta-cell replication in MIN6 cells. shares compounds with MIN6 prolif-1. MIN6 beta-cell proliferation, ATPlite luminescence, 48 h; cells kept in 0.2% serum; scaled between 0.2% and 10% serum. proliferation increase, % at 50 µM. 920 tested, under 10 active. AID 463095;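 active = proliferation increase above 40% at any of the four tested concentrations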
* = called active by the depositor; . = not tested or not shown. This is a sample that favours compounds with a hit; in the whole collection about 0.71% have one here.

SMILES	MIN6 prolif-1	TAG inh	hiPSC survival	MIN6 prolif-2
NS(=O)(=O)c1ccc(NC(=O)c2ccc3c(c2)CCCC3)cc1	5.3*	.	1	0
CCn1c(Oc2ccccc2C)nc2c1c(=O)n(C)c(=O)n2C	2	-10	1	.
Oc1c(N=Nc2ccc(F)cc2)ccc2ccccc12	-3	.	0	.
CC(C)C[C@H]1CNC(=S)N1C[C@H]1CCCN1C[C@H](CC(C)C)N1C[C@H](CC(C)C)N(CCc2ccccc2)C1=S	.	.	-1	.
CCC(Cc1ccccc1)NC(=O)C1=C(C)C(=O)OC12CCC(C)CC2 (stereo unspecified)	7.7*	.	5	-3
COC(=O)c1ccc(NC(=O)c2cc(-c3ccccn3)nc3ccccc23)cc1	7.5*	-10	2	2
O=c1[nH]cnc2c1ncn2C1OC(CO)CC1F (stereo unspecified)	.	.	-1	.
CCc1cnc(Nc2nc(C(N)Cc3ccc(F)cc3)cs2)nc1 (stereo unspecified)	.	11	-3	.
Cc1cccc(N2CCN(C(=S)NC3CCCCC3)CC2)c1C	7.9*	0	0	0
CC(=O)Nc1cnc(-c2cc(C)c(O)c(C)c2)cn1	.	20	-2	.
COCCNC(=O)C(c1ccc(F)cc1)N(Cc1cccs1)C(=O)CCC(=O)Nc1ccccn1 (stereo unspecified)	5.5*	.	0	-2
OC(c1cccnc1)c1nc(/C=C/c2ccc(C(F)(F)F)cc2)cs1 (stereo unspecified)	.	-10	6	.
CCOC1=C2[C@H](c3ccc(C)cc3)N(S(=O)(=O)c3ccc(C)cc3)C[C@H]2n2c(=O)n(-c3ccccc3)c(=O)n2C1	.	.	41*	.
CCOc1ccc(C2OC34CCCCC3C(C#N)(C#N)C2(C#N)C(=N)O4)cc1OC (stereo unspecified)	0	19	-1	.
Cc1nc(N)c(CC(Br)CBr)c(Cl)n1 (stereo unspecified)	8.0*	3	0	2
CCN(CC(=O)Nc1ccc(OC)cc1)CC(=O)Nc1cccc(S(=O)(=O)N2CCOCC2)c1	.	-12	-2	.
O=C(N/N=C/c1ccccc1Cl)c1ccncc1	-1	.	1	.
Cc1ccc(S(=O)(=O)NC(=O)C2(C)CCN2C(=O)CCc2ccc(Cl)cc2Cl)nc1 (stereo unspecified)	.	5	4	.
Cc1cc(Br)ccc1NC(=O)CN(C)C(=O)c1cccc(S(=O)(=O)N2CCN(C)CC2)c1	.	2	0	.
COc1ccc(CS(=O)(=O)CC(C)(O)c2ccccc2Cl)cc1 (stereo unspecified)	8.9*	.	2	-4
CC(=O)Nc1cccc(-c2cnc(N)c(C(=O)c3cccnc3)n2)c1	11*	-22	-1	-4
CCN1CCN(C(=O)Cn2ncc3ccsc3c2=O)CC1	9.8*	.	-1	2
NC(COCc1ccccc1)c1csc(Nc2ccccn2)n1 (stereo unspecified)	.	-9	-1	.
O=C(CN(c1ccc(F)cc1)S(=O)(=O)c1ccc2c(c1)OCCO2)NCc1ccccc1	0	.	0	.
Cc1cc(Br)c(NC(=O)COC(=O)C2CCCCC2)c(Br)c1	11*	-17	0	-6
SMILES	MIN6 prolif-1	TAG inh	hiPSC survival	MIN6 prolif-2
CCCCN1C2=C(C(=O)CC(C)(C)C2)C(c2ccccc2)C2=C1c1ccccc1C2=O (stereo unspecified)	8.2*	11	2	-1
COc1ccc(C(NC(=O)C2CCN(CCOc3ccc(Cl)cc3Cl)CC2)c2cccs2)cc1 (stereo unspecified)	.	8	1	.
CCOc1ccc(CCNS(=O)(=O)c2ccc3c(c2)N(C(C)=O)CCO3)cc1OCC	15*	.	0	-2
Cc1cc(OCC(=O)OCC(=O)N2CCCc3ccccc32)ccc1Cl	.	4	-1	.
CO[C@H](C(=O)N(C)C[C@@H]1OCc2ccccc2-c2c(n(C)c3ccccc23)C(=O)N([C@H](C)CO)C[C@@H]1C)c1ccccc1	.	-3	7	.
c1ccc(CN2CCC3CC2c2c3cccc2N2CCOCC2)cc1 (stereo unspecified)	.	.	-1	.
COc1nc(-c2ccncc2)nc2ccccc12	6.2*	-6	-1	-5
CC1CC(C)(C)CC2(C1)NC(=O)N(CC(=O)Nc1ccc3c(c1)OCO3)C2=O (stereo unspecified)	.	-1	-2	.
CC(C)C[C@H]1CN(CCCC[C@H]2CNC(=O)C(=O)N2CCC2CCCCC2)C(=O)C(=O)N1CCc1ccccc1	.	.	0	.
Cc1ccc([C@@]2(OC(=O)c3ccccc3)C(=O)N(C(=O)OC(C)(C)C)c3ccccc32)cc1	.	.	-1	.
O=C(O)c1cccc(Nc2nc3ccccc3nc2NS(=O)(=O)c2ccc(F)cc2)c1	0	-1	-1	.
CCN1CCN(C(=O)Cn2c(=O)sc3ccccc32)CC1	-2	4	3	.
CCCCCCCCN1C(=O)[C@H](CC(=O)N2CCSCC2)C[C@@]2(C(=O)OC)CCCCC=C12	.	.	0	.
CCOC(=O)c1ccccc1OCc1cc(/C=N/n2cncn2)ccc1OC	7.8*	4	0	2
Cc1cc2nc(-c3ccncc3)cc(C(F)(F)F)n2n1	9.3*	0	1	4
CC(=O)Nc1ccc(S(=O)(=O)N(CC(=O)NCC2CCCO2)Cc2ccccc2Cl)cc1 (stereo unspecified)	.	-9	4	.
CC(C)(C)c1ccc(C(=O)NC2CCN(Cc3ccccc3)CC2)cc1	-3	.	-1	.
COc1cccc(NC(=O)Nc2nnc([C@H]3C[C@H](O)[C@@H](CO)O3)s2)c1	.	7	-1	.
O=C1CSC(c2ccccc2)N1CCc1ccccc1 (stereo unspecified)	7.5*	-2	-1	0
Cc1cc(C)c2c(=O)n3c(nc2c1)C(C)NC(=O)c1cccnc1-3 (stereo unspecified)	.	6	-1	.
O=[N+]([O-])c1ccc(/C=N/Nc2nc(N3CCCCC3)nc(N3CCCCC3)n2)cc1	-6	9	1	.
c1ccc(Nc2nc(N3CCOCC3)nc(N3CCOCC3)n2)cc1	1	46	-2	.
CCOC(=O)/C(=N/Nc1ccccc1)c1csc(Nc2ccccc2)n1	-4	.	-1	.
COc1ccc(Nc2nc(N)nc(CCl)n2)cc1	-4	25	-1	.
O=[N+]([O-])c1cn(-c2nc(-c3ccco3)cc(C(F)(F)F)n2)cn1	7.7*	1	2	0
SMILES	MIN6 prolif-1	TAG inh	hiPSC survival	MIN6 prolif-2
S=c1[nH]nc(-c2cccnc2)n1C1CCCCC1	0	.	0	.
Cc1ccccc1-c1nc(CN2CCN(C(=O)c3ccco3)CC2)c(C)o1	8.9*	-3	1	-5
COc1ccc(/C=N/NC(=O)c2cnccn2)c(OC)c1OC	-1	9	1	.
O=C(Cn1cc[n+](CC(=O)c2ccccc2)c1)c1ccccc1	0	-4	0	.
O=C(CSc1nnc(CNC(=O)c2cccs2)o1)Nc1cccc(C(F)(F)F)c1	5.1*	-26	3	-1
CCC(C)(C)NC(=O)C(c1ccc(OC)cc1)N(C(=O)CCC(=O)Nc1cc(C)on1)C1CC1 (stereo unspecified)	-4	.	0	.
CN(C)CCN(C(=O)CN1C(=O)c2ccccc2C1=O)c1nc2cc3c(cc2s1)OCO3	6	-3	0	.
O=C1C(=Cc2ccccc2O)SC(=S)N1CCCN1CCOCC1	.	9	-2	.
COCCCN1C(=O)C(CC(=O)NCCN2CCOCC2)CC(C(=O)N(C)C)=C1C (stereo unspecified)	.	.	2	.
COc1ccc(C(=O)N=C2SC3CS(=O)(=O)CC3N2Cc2ccc(OC)c(OC)c2)cc1 (stereo unspecified)	11*	.	1	-2
O=C(Nc1ccc(C(=O)N2CCCCC2)cc1)[C@H]1O[C@@H](n2ccc(=O)[nH]c2=O)[C@H](O)[C@@H]1O	.	.	0	.

Assay outcomes from PubChem.
